Assay results as given in PubChem BioAssay (NCI).
This is part of a sample that, as a whole, favours compounds with a hit. Of some 83,000 tested, about 20% had one in any assay.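 Cells were grown in 96-well plates and exposed to the test compound at a single concentration for 48 hours; results are reported as percent growth, with values below 10 considered active.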 Values without a mark were called inactive. The source made the active and inactive calls.

The compounds below were run on SK-OV-3 ovarian (assay: NCI-60 one-dose screen, 48 h (100 = growth as untreated, 0 = no growth, -100 = all killed)). Conditions: 10 µM unless noted.

Point of comparison: `O=C(Nc1ccc([N+](=O)[O-])cc1)C(Cl)(Cl)Cl`, growth 115%. Against it:
- O=C(Nc1ccc(O)cc1)C(Cl)(Cl)Cl — lower, 98.2%
- CCCOC(=O)N[C@H]1CCc2c(Br)c(OC)c(OC)c(OC)c2-c2ccc(SC)c(=O)cc21 — lower, 40.8%
- CCOC(=O)[C@@H](C)C[C@H](Cc1ccccc1)NC(=O)c1csc([C@@H](C[C@H](C(C)C)N(C)C(=O)[C@@H](NC(=O)[C@H]2CCCCN2C)C(C)(C)CC)OC(C)=O)n1 — lower, 26.9%
- CN1CC(CNC(=O)OCc2ccccc2)CC2c3cccc4c3c(cn4C)CC21 (centres undefined) — lower, 69%
- ClCCN(CCCl)c1ccc(/C=N\N=C\c2ccc(N(CCCl)CCCl)cc2)cc1 — lower, 19.6%
- C[C@@]12CC=C3c4nc(Nc5cccc(O)c5)sc4CC[C@]3(C)[C@H]1CC[C@]1(C)C(=O)CC[C@@H]21 — lower, 37.3%
- O=[N+]([O-])/C=C\c1ccc(Cl)c(Cl)c1 — lower, 96.4%
- CC(C)OC(=O)[C@H](C)NP(=O)(Oc1ccccc1)C1CCCN(O)C1=O (some centres undefined) — higher, 122%
- COC(=O)CCC1=C(C)c2cc3[n-]c(cc4nc(cc5[n-]c(cc1n2)c(CCC(=O)OC)c5C)C=C4C)cc3C.[Cd+2] — lower, 83.5%
- C=CCn1cc(C=C2C(=O)N(C)C(=O)N(C)C2=O)c2ccccc21 — lower, 87.4%
- N#CC1C(C#N)C2CCC1C1C2N1c1ccccc1 (centres undefined) — lower, 100%
- CC(C)(NC(=O)O[C@@H]1CN2CCC1CC2)c1csc(-c2ccc(F)cc2)n1 — lower, 99.6%
- CCC(C)(C)[C@H](NC(=O)[C@H]1CCCCN1C)C(=O)N(C)[C@H](C[C@@H](OC(C)=O)c1nc(C(=O)N[C@@H](Cc2ccccc2)C[C@H](C)C(=O)O)cs1)C(C)C — lower, 38.1%
- C[C@]12CCc3sc(-c4ccccc4O)nc3C1=CC[C@@H]1[C@@H]2CC[C@]2(C)C(=O)CC[C@@H]12 — lower, 102%
- CCOC(=O)N1CC1 — lower, 111%
- N#CC1(C#N)C(c2ccc(N(CCCl)CCCl)cc2)OC23CCCCC2C1(C#N)C(=N)O3 (centres undefined) — lower, 96.8%
- C=CCCCN=C=S — lower, 70.7%
- Cc1cccc(N2CCN(C(C)C#N)CC2)c1 (centres undefined) — lower, 102%
- COP(=S)(N1CC1)N1CC1 — lower, 110%
- O=C(N/N=C\c1ccc(N(CCCl)CCCl)cc1)c1cccc([N+](=O)[O-])c1 — lower, 82.7%
- CS(=O)(=O)CCN1CC2CCCC(C2)C1 — lower, 100%
- CNCc1cccnc1 — lower, 106%
- Cn1cc(C=O)c2nccnc21 — lower, 101%
- Cc1cc(N(CCCl)CCCl)ccc1C=Nc1ccccc1-c1ccccc1 — lower, 98.6%
- CNC(=O)Oc1ccc2c(c1)OCO2 — higher, 116%
- CC1(C)[C@H](O)[C@H](F)C[C@@]2(C)Oc3ccc(C(=O)Nc4ccc5c(c4)NC(=O)C54CCN(CCCCC#N)CC4)cc3C[C@H]12 — lower, 17.7%
- C[C@]12CCc3sc(-c4cccc(F)c4)nc3C1=CC[C@@H]1[C@@H]2CC[C@]2(C)C(=O)CC[C@@H]12 — lower, 17.9%
- C[C@]12CC[C@H]3[C@@H](C[C@@H]4SC(Nc5ccccc5)=N[C@@]45CC(O)CC[C@]35C)[C@@H]1CCC2O (some centres undefined) — lower, 89.6%

For `COc1ccc(NC([Se])=NC23CC4CC(CC(C4)C2)C3)cc1`, the growth was -18.2% (active).
For `COC(=O)[C@@H](C)C[C@H](Cc1ccccc1)NC(=O)c1nc([C@@H](C[C@H](C(C)C)N(C)C(=O)[C@@H](NC(=O)[C@H]2C[C@H](O)CCN2C)C(C)C)OC(C)=O)sc1C(C)C`, the growth was 2.1% (active).
With `CC(=O)OC[C@]1(C)C=C2C(=O)[C@](C)(O)C3(CC3)C(C)=C2[C@H]1O` the growth was -40.4% (active).
In the case of `CCOC(=O)[C@@H](C)C[C@H](Cc1ccccc1)NC(=O)c1csc([C@@H](C[C@H](C(C)C)N(C)C(=O)[C@@H](NC(=O)[C@H]2C[C@H](O)CCN2C)C(C)C)OC(C)=O)n1`, the growth is reported as 7.61% (active).
`COc1ccc(N(CC(=O)NCCC[Te]c2ccccc2)C(=O)CCSC2=C(C)C(=O)c3ccccc3C2=O)cc1` was tested, and the growth was -55.6% (active).
For `Cn1cccc1C1CC(=O)N(CCC[Se]C#N)C1=O` (centres undefined), the growth was -15.7% (active).
For `CCOC(=O)[C@@H](C)C[C@H](Cc1ccccc1)NC(=O)c1nc([C@@H](C[C@H](C(C)C)N(C)C(=O)[C@@H](NC(=O)[C@H]2CCCCN2C)C(C)C)OC(C)=O)sc1CCOCc1ccccc1`, the growth was -3.36% (active).

Work on `COC(=O)[C@H](C[C@H](Cc1ccccc1)NC(=O)c1csc([C@@H](C[C@H](C(C)C)N(C)C(=O)[C@@H](NC(=O)[C@H]2CCCCN2C)C(C)C)OC(C)=O)n1)NC(=O)OCc1ccccc1` yielded a growth of 22.9% [8.5 µM].

What follows are compounds tested on IGROV1 ovarian in the same assay as above. Conditions: 10 µM unless noted.

Point of comparison: `CS(=O)(=O)CCN1CC2CCCC(C2)C1`, growth 115%. Against it:
- O=C(Nc1ccc(O)cc1)C(Cl)(Cl)Cl — lower, 100%
- CCCOC(=O)N[C@H]1CCc2c(Br)c(OC)c(OC)c(OC)c2-c2ccc(SC)c(=O)cc21 — lower, 10.9%
- CCOC(=O)[C@@H](C)C[C@H](Cc1ccccc1)NC(=O)c1csc([C@@H](C[C@H](C(C)C)N(C)C(=O)[C@@H](NC(=O)[C@H]2CCCCN2C)C(C)(C)CC)OC(C)=O)n1 — lower, 14.5%
- CN1CC(CNC(=O)OCc2ccccc2)CC2c3cccc4c3c(cn4C)CC21 (centres undefined) — lower, 52.6%
- ClCCN(CCCl)c1ccc(/C=N\N=C\c2ccc(N(CCCl)CCCl)cc2)cc1 — lower, 71.5%
- O=[N+]([O-])/C=C\c1ccc(Cl)c(Cl)c1 — lower, 92.7%
- CC(C)OC(=O)[C@H](C)NP(=O)(Oc1ccccc1)C1CCCN(O)C1=O (some centres undefined) — lower, 90.6%
- COC(=O)CCC1=C(C)c2cc3[n-]c(cc4nc(cc5[n-]c(cc1n2)c(CCC(=O)OC)c5C)C=C4C)cc3C.[Cd+2] — lower, 35.1%
- C=CCn1cc(C=C2C(=O)N(C)C(=O)N(C)C2=O)c2ccccc21 — lower, 95.6%
- COC(=O)[C@@H](C)C[C@H](Cc1ccccc1)NC(=O)c1nc([C@@H](C[C@H](C(C)C)N(C)C(=O)[C@@H](NC(=O)[C@H]2C[C@H](O)CCN2C)C(C)C)OC(C)=O)sc1C(C)C — lower, 10.2%
- N#CC1C(C#N)C2CCC1C1C2N1c1ccccc1 (centres undefined) — lower, 85.1%
- CC(C)(NC(=O)O[C@@H]1CN2CCC1CC2)c1csc(-c2ccc(F)cc2)n1 — lower, 101%
- CCC(C)(C)[C@H](NC(=O)[C@H]1CCCCN1C)C(=O)N(C)[C@H](C[C@@H](OC(C)=O)c1nc(C(=O)N[C@@H](Cc2ccccc2)C[C@H](C)C(=O)O)cs1)C(C)C — lower, 17.5%
- C[C@]12CCc3sc(-c4ccccc4O)nc3C1=CC[C@@H]1[C@@H]2CC[C@]2(C)C(=O)CC[C@@H]12 — lower, 103%
- CCOC(=O)N1CC1 — lower, 93.5%
- N#CC1(C#N)C(c2ccc(N(CCCl)CCCl)cc2)OC23CCCCC2C1(C#N)C(=N)O3 (centres undefined) — lower, 77%
- C=CCCCN=C=S — lower, 72%
- Cc1cccc(N2CCN(C(C)C#N)CC2)c1 (centres undefined) — lower, 108%
- O=C(Nc1ccc([N+](=O)[O-])cc1)C(Cl)(Cl)Cl — lower, 93.5%
- COP(=S)(N1CC1)N1CC1 — lower, 106%
- O=C(N/N=C\c1ccc(N(CCCl)CCCl)cc1)c1cccc([N+](=O)[O-])c1 — lower, 76.8%
- CCOC(=O)[C@@H](C)C[C@H](Cc1ccccc1)NC(=O)c1csc([C@@H](C[C@H](C(C)C)N(C)C(=O)[C@@H](NC(=O)[C@H]2C[C@H](O)CCN2C)C(C)C)OC(C)=O)n1 — lower, 20.3%
- CNCc1cccnc1 — lower, 114%
- Cn1cc(C=O)c2nccnc21 — higher, 122%
- Cc1cc(N(CCCl)CCCl)ccc1C=Nc1ccccc1-c1ccccc1 — lower, 47.8%
- CNC(=O)Oc1ccc2c(c1)OCO2 — lower, 104%
- CC1(C)[C@H](O)[C@H](F)C[C@@]2(C)Oc3ccc(C(=O)Nc4ccc5c(c4)NC(=O)C54CCN(CCCCC#N)CC4)cc3C[C@H]12 — lower, 63.2%
- C[C@]12CC[C@H]3[C@@H](C[C@@H]4SC(Nc5ccccc5)=N[C@@]45CC(O)CC[C@]35C)[C@@H]1CCC2O (some centres undefined) — lower, 11.2%

In the case of `COc1ccc(NC([Se])=NC23CC4CC(CC(C4)C2)C3)cc1`, the growth is reported as 3.84% (active).
`C[C@@]12CC=C3c4nc(Nc5cccc(O)c5)sc4CC[C@]3(C)[C@H]1CC[C@]1(C)C(=O)CC[C@@H]21` was tested, and the growth was -12.1% (active).
With `CC(=O)OC[C@]1(C)C=C2C(=O)[C@](C)(O)C3(CC3)C(C)=C2[C@H]1O` the growth was -31.1% (active).
`COc1ccc(N(CC(=O)NCCC[Te]c2ccccc2)C(=O)CCSC2=C(C)C(=O)c3ccccc3C2=O)cc1` was tested, and the growth was -68.3% (active).
In the case of `Cn1cccc1C1CC(=O)N(CCC[Se]C#N)C1=O` (centres undefined), the growth is reported as -44.1% (active).
`CCOC(=O)[C@@H](C)C[C@H](Cc1ccccc1)NC(=O)c1nc([C@@H](C[C@H](C(C)C)N(C)C(=O)[C@@H](NC(=O)[C@H]2CCCCN2C)C(C)C)OC(C)=O)sc1CCOCc1ccccc1` was tested, and the growth was -4.01% (active).
For `C[C@]12CCc3sc(-c4cccc(F)c4)nc3C1=CC[C@@H]1[C@@H]2CC[C@]2(C)C(=O)CC[C@@H]12`, the growth was 0.597% (active).

Work on `COC(=O)[C@H](C[C@H](Cc1ccccc1)NC(=O)c1csc([C@@H](C[C@H](C(C)C)N(C)C(=O)[C@@H](NC(=O)[C@H]2CCCCN2C)C(C)C)OC(C)=O)n1)NC(=O)OCc1ccccc1` yielded a growth of 13% [8.5 µM].
